Results reported in PubChem BioAssay (NCI).
Compounds without any hit were thinned out: in the full panel of roughly 79,000, 15% have a hit. Active and inactive are the calls of the source. Rule as the data show it: active = growth inhibition above about 70%; inactive = the rest.

Experiments:
[1] = NCI Yeast Anticancer Drug Screen. Data for the rad52 strain (AID 147);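 also: 0% = growth of vehicle-treated control cultures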; conditions: S. cerevisiae rad52 mutant growth inhibition, active compounds read high
Procedure, shortened: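 Screen used a yeast mutant impaired in DNA repair. After compound exposure, growth was measured. Values reflect inhibition compared with vehicle-treated cells.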

[2] = NCI Yeast Anticancer Drug Screen. Data for the wt1 strain (AID 149);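 also: 0% = growth of vehicle-treated wt1 cultures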; conditions: S. cerevisiae wt1 strain (SPY 50644) growth inhibition, active compounds read high
Procedure, shortened: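 Growth inhibition read against vehicle controls after compound exposure of the wt1 yeast strain.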

[3] = NCI Yeast Anticancer Drug Screen. Data for the rad50EPP+ strain (AID 151);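 also: 0% = growth of vehicle-treated control cultures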; conditions: S. cerevisiae rad50 mutant strain, active compounds read high
Procedure, shortened: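 Exposing the rad50EPP+ strain to each compound, growth was compared with vehicle-only cultures to give inhibition.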

[4] = NCI Yeast Anticancer Drug Screen. Data for the mgt1 strain (AID 153); conditions: S. cerevisiae mgt1 mutant growth inhibition, active compounds read high
Procedure, shortened: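 Genetically defined yeast (mgt1) treated with compound; inhibition of growth expressed against vehicle-treated controls.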

[5] = NCI Yeast Anticancer Drug Screen. Data for the rad50 strain (AID 155);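 also: 0% = growth of vehicle-only cultures of the same strain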; conditions: S. cerevisiae rad50 strain growth inhibition, active compounds read high
Procedure, shortened: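 Readout: growth inhibition relative to vehicle-treated cultures. Compound exposure was carried out in a genetically defined yeast strain deficient in DNA damage repair.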

[6] = NCI Yeast Anticancer Drug Screen. Data for the mec2-1 strain (AID 157); conditions: S. cerevisiae mec2-1 strain, active compounds read high
Procedure, shortened: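 Readout is yeast growth inhibition, normalised to vehicle-treated controls, in the mec2-1 strain exposed to compound.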

[7] = NCI Yeast Anticancer Drug Screen. Data for the rad14 strain (AID 159);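 also: 0% = growth of vehicle-treated control cultures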; conditions: S. cerevisiae rad14 strain growth inhibition, active compounds read high
Procedure, shortened: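 Growth inhibition vs vehicle controls; genetically altered yeast strain (DNA damage repair defect) treated with test compounds.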

[8] = NCI Yeast Anticancer Drug Screen. Data for the sgs1 mgt1 strain (AID 161);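 also: 0% = growth of cultures given vehicle only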; conditions: S. cerevisiae sgs1 mgt1 strain, active compounds read high
Procedure, shortened: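 This yeast growth screen uses a strain with defined DNA-repair lesions; compound-treated growth is compared with vehicle-treated growth.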

[9] = NCI Yeast Anticancer Drug Screen. Data for the CLN2oe strain (AID 163);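 also: 0% = growth of vehicle-only control cultures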; conditions: S. cerevisiae CLN2oe strain, active compounds read high
Procedure, shortened: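 Values reflect how much compound exposure reduced yeast growth, referenced to vehicle-exposed cells. Assay organism is a strain with a defined genetic change affecting cell-cycle control.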

[10] = NCI Yeast Anticancer Drug Screen. Data for the cln2 rad14 strain (AID 165);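 also: 0% = growth equal to vehicle treated cultures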; conditions: S. cerevisiae cln2 rad14 strain, active compounds read high
Procedure, shortened: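 Relative to vehicle controls, growth inhibition of compound-treated cln2 rad14 yeast was recorded.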

[11] = NCI Yeast Anticancer Drug Screen. Data for the bub3 strain (AID 167); conditions: S. cerevisiae bub3 mutant strain, active compounds read high
Procedure, shortened: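 Readout: yeast growth inhibition, expressed relative to vehicle-only wells. The test organism is a mutant strain from a panel with lesions in DNA repair or checkpoint genes.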

[12] = NCI Yeast Anticancer Drug Screen. Data for the wt2 strain (AID 169);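 also: 0% = growth of vehicle-treated yeast cultures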; conditions: S. cerevisiae wt2 strain growth inhibition, active compounds read high
Procedure, shortened: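 Values express reduction in yeast growth under compound treatment, referenced to vehicle-treated cells.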

[13] = NCI Yeast Anticancer Drug Screen. Data for the mlh1 strain (AID 171);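 also: 0% = growth of vehicle-treated control cultures of the same strain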; conditions: S. cerevisiae mlh1 strain growth inhibition, active compounds read high
Procedure, shortened: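 Steps: expose the defined-mutant yeast strain to compound; expose a parallel culture to vehicle; measure growth; express compound effect as inhibition relative to the vehicle culture.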

[14] = NCI Yeast Anticancer Drug Screen. Data for the mlh1 rad18 strain (AID 175); conditions: S. cerevisiae mlh1 rad18 strain growth inhibition, active compounds read high
Procedure, shortened: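 Test agents were incubated with a yeast strain of defined genotype (DNA damage repair defect). Inhibition of growth was derived by comparison with vehicle-exposed cultures.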

[15] = NCI Yeast Anticancer Drug Screen. Data for the rad18 strain (AID 177); conditions: S. cerevisiae rad18 mutant growth inhibition, active compounds read high
Procedure, shortened: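 A genetically defined yeast mutant impaired in DNA damage repair was treated with test compounds, then its growth was measured against cultures receiving vehicle alone.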

[16] = NCI Yeast Anticancer Drug Screen. Data for the sgs1 strain (AID 173);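 also: 0% = growth of vehicle-only control cultures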; conditions: S. cerevisiae sgs1 mutant, active compounds read high
Procedure, shortened: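 Treat defined-mutant yeast with compound; measure growth; calculate inhibition relative to vehicle-treated cells.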

[17] = at 5.0 µM (retest, dose inferred, filed as 0.5)
[18] = at 50.0 µM (retest, dose inferred, filed as 5.0)

Measured: growth inhibition

NNC(=S)Nc1cccc2ccccc12
inactive: [1]; at 1.2 µM -10% | [1]; at 3.7 µM -35% | [1]; at 11.0 µM -29% | [1]; at 33.0 µM 8% | [1]; at 100.0 µM 20% | [2]; at 1.2 µM -21% | [2]; at 3.7 µM -17% | [2]; at 11.0 µM -24% | [2]; at 33.0 µM -7% | [2]; at 100.0 µM 7% | [3]; at 1.2 µM -48% | [3]; at 3.7 µM -52% | [3]; at 11.0 µM -54% | [3]; at 33.0 µM -45% | [3]; at 100.0 µM 4% | [4]; at 1.2 µM -16% | [4]; at 3.7 µM -45% | [4]; at 11.0 µM -23% | [4]; at 33.0 µM -7% | [4]; at 100.0 µM 60% | [5]; at 1.2 µM -31% | [5]; at 3.7 µM -26% | [5]; [17] 45% | [5]; at 11.0 µM -31% | [5]; at 33.0 µM -6% | [5]; [18] 35% | [5]; at 50.0 µM 23.6% | [5]; at 100.0 µM 43% | [6]; at 1.2 µM -16% | [6]; at 3.7 µM -41% | [6]; [17] 60% | [6]; at 11.0 µM -20% | [6]; at 33.0 µM -9% | [6]; at 50.0 µM 23.8% | [6]; at 100.0 µM 12% | [7]; at 1.2 µM -14% | [7]; at 3.7 µM -33% | [7]; at 11.0 µM -50% | [7]; at 33.0 µM -32% | [7]; at 100.0 µM 28% | [8]; [17] -11% | [8]; [18] 54% | [9]; at 1.2 µM 5% | [9]; at 3.7 µM -3% | [9]; at 11.0 µM 2% | [9]; at 33.0 µM 3% | [9]; at 100.0 µM 27% | [10]; [17] 31% | [10]; [18] 67% | [11]; at 1.2 µM -6% | [11]; at 3.7 µM -9% | [11]; [17] 36% | [11]; at 11.0 µM -15% | [11]; at 33.0 µM 13% | [11]; [18] 59% | [11]; at 100.0 µM 55% | [12]; at 1.2 µM -40% | [12]; at 3.7 µM -36% | [12]; at 11.0 µM -33% | [12]; at 33.0 µM -16% | [12]; at 100.0 µM 17% | [13]; at 1.2 µM -37% | [13]; at 3.7 µM -38% | [13]; at 11.0 µM -29% | [13]; at 33.0 µM -13% | [13]; at 100.0 µM 48% | [14]; [17] 40% | [14]; [18] 62% | [14]; at 50.0 µM 49.2% | [15]; at 1.2 µM -32% | [15]; at 3.7 µM -39% | [15]; at 11.0 µM -21% | [15]; at 33.0 µM 2% | [15]; at 100.0 µM 18%
active: [6]; [18] 78%

C=C1N(C)c2ccc(Cl)cc2C1(C)C
inactive: [1]; at 1.2 µM -26% | [1]; at 3.7 µM -25% | [1]; at 11.0 µM -38% | [1]; at 33.0 µM -7% | [2]; at 1.2 µM -37% | [2]; at 3.7 µM -28% | [2]; at 11.0 µM -30% | [2]; at 33.0 µM -21% | [3]; at 1.2 µM -5% | [3]; at 3.7 µM -7% | [3]; at 11.0 µM -23% | [3]; at 33.0 µM -18% | [3]; at 100.0 µM -6% | [4]; at 1.2 µM -23% | [4]; at 3.7 µM 0% | [4]; at 11.0 µM 0% | [4]; at 33.0 µM 29% | [5]; at 1.2 µM 4% | [5]; at 3.7 µM -22% | [5]; [17] 68% | [5]; at 11.0 µM -26% | [5]; at 33.0 µM 20% | [6]; at 1.2 µM -3% | [6]; at 3.7 µM 4% | [6]; at 11.0 µM -8% | [6]; at 33.0 µM 19% | [7]; at 1.2 µM -33% | [7]; at 3.7 µM -37% | [7]; at 11.0 µM -23% | [7]; at 33.0 µM 12% | [8]; [17] -6% | [9]; at 1.2 µM -16% | [9]; at 3.7 µM -31% | [9]; at 11.0 µM -22% | [9]; at 33.0 µM 4% | [10]; [17] 64% | [11]; at 1.2 µM 18% | [11]; at 3.7 µM 28% | [11]; [17] -1% | [11]; at 11.0 µM 5% | [11]; at 33.0 µM 28% | [12]; at 1.2 µM -30% | [12]; at 3.7 µM -30% | [12]; at 11.0 µM -28% | [12]; at 33.0 µM -23% | [13]; at 1.2 µM -45% | [13]; at 3.7 µM -43% | [13]; at 11.0 µM -30% | [13]; at 33.0 µM 3% | [16]; at 1.2 µM -24% | [16]; at 3.7 µM -46% | [16]; at 11.0 µM -47% | [16]; at 33.0 µM 1% | [14]; [17] 57% | [15]; at 1.2 µM -2% | [15]; at 3.7 µM -18% | [15]; at 11.0 µM -26% | [15]; at 33.0 µM 15%
active: [1]; at 100.0 µM 94% | [2]; at 100.0 µM 92% | [4]; at 100.0 µM 97% | [5]; [18] 99% | [5]; at 50.0 µM 88.9% | [5]; at 100.0 µM 94% | [6]; [17] 77% | [6]; [18] 100% | [6]; at 50.0 µM 90.1% | [6]; at 100.0 µM 96% | [7]; at 100.0 µM 95% | [8]; [18] 88% | [9]; at 100.0 µM 96% | [10]; [18] 86% | [11]; [18] 93% | [11]; at 100.0 µM 97% | [12]; at 100.0 µM 94% | [13]; at 100.0 µM 94% | [16]; at 100.0 µM 92% | [14]; [18] 100% | [14]; at 50.0 µM 88.9% | [15]; at 100.0 µM 94%
